Columns and labels:
Assay in all cases: DAPPL (digital affinity profiling via proximity ligation, sequencing); 10 mM Tris-HCl pH 7.5, 50 mM NaCl, 1 mM DTT, 4% glycerol, room temperature, 30 min; GST-TFs on glutathione beads, 16-mer random dsDNA library, 0.1% formaldehyde crosslink after washing; high values mean tight binding
FEV = target: T1, FEV (Homo sapiens, UniProt Q99581 1-238); details: protein: recombinant; tags: N-terminal GST; dsDNA, one strand shown
T1 sequence: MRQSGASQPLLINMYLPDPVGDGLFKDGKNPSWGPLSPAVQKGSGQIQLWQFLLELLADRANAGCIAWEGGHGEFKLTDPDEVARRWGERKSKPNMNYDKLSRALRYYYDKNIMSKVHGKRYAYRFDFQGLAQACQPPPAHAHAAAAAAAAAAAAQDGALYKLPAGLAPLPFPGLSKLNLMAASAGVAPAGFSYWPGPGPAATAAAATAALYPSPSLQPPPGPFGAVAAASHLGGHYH
Method in brief: (§1)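 Binding signal is each hexamer's read frequency for a factor divided by its frequency in the tag-only sample. The factors were GST-fused human transcription factors from yeast, captured on glutathione beads, DNA-barcoded and pooled with that sample. Pools were incubated with 200 nmole of a random double-stranded 16-mer DNA library in Tris/NaCl/DTT/glycerol buffer at room temperature for 30 min, then washed, crosslinked with 0.1% formaldehyde, proximity-ligated with BsaI/T4 ligase (1 h, 37 °C), PCR-amplified and sequenced on an Illumina NextSeq500.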

ETV5 = ETV5 (Homo sapiens, UniProt P41161 1-510); details: protein: recombinant; tags: N-terminal GST; dsDNA, one strand shown
Sequence of ETV5 (P41161 whole entry): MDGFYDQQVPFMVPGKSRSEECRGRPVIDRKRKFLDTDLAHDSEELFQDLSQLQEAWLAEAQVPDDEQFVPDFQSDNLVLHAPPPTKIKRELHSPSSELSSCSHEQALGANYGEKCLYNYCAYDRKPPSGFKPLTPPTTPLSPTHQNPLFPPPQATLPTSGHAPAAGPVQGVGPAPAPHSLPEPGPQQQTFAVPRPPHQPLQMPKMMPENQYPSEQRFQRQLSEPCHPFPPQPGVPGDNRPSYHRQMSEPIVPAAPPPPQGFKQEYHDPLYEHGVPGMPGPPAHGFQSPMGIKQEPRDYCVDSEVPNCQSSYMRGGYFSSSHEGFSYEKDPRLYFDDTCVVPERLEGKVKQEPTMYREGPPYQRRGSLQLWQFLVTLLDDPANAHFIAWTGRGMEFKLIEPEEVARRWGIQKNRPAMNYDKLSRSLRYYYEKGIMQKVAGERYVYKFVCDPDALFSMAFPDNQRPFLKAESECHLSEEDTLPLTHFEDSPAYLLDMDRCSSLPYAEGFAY
Method in brief: as §1

HSF1 = HSF1 (Homo sapiens, UniProt Q00613 1-529); details: protein: recombinant; tags: N-terminal GST; chain copies: 3; dsDNA, one strand shown
Sequence of HSF1 (Q00613 whole entry): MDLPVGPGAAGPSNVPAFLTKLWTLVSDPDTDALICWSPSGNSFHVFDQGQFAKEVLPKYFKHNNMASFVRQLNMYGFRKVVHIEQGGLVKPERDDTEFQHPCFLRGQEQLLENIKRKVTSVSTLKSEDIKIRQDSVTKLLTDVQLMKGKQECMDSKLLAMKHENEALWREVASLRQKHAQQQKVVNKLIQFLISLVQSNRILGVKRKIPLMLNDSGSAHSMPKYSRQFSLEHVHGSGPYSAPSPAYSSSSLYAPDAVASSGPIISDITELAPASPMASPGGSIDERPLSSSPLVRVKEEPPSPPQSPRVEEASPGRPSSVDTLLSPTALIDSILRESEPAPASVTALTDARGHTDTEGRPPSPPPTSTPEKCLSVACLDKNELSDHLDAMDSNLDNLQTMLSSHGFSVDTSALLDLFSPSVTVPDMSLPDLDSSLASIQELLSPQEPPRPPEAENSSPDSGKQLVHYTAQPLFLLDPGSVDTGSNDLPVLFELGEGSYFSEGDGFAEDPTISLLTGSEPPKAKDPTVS
Method in brief: as §1

ELF4 = ELF4 (Homo sapiens, UniProt Q99607 1-663); details: protein: recombinant; tags: N-terminal GST; dsDNA, one strand shown
Sequence of ELF4 (Q99607 whole entry): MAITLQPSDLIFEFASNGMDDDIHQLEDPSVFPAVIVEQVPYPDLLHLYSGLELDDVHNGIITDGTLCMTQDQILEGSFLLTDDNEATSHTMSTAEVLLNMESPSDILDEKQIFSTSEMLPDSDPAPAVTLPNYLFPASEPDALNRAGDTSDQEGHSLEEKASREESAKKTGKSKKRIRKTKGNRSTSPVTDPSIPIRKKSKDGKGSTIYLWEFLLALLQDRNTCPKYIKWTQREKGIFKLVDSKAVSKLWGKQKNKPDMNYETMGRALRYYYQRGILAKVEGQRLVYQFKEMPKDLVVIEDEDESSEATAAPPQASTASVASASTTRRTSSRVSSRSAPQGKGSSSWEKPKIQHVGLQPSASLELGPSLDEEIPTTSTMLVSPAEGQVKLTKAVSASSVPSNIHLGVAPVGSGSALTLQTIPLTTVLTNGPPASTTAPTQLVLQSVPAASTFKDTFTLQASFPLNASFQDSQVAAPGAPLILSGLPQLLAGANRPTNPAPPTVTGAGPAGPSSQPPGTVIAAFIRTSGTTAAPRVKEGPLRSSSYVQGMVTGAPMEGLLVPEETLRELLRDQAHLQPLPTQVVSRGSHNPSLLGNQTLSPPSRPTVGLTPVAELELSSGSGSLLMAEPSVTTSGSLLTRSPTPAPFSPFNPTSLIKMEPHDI
Method in brief: as §1

ELK4 = target: T2, ELK4 (Homo sapiens, UniProt P28324-2 1-405); details: protein: recombinant; tags: N-terminal GST; dsDNA, one strand shown
T2 sequence: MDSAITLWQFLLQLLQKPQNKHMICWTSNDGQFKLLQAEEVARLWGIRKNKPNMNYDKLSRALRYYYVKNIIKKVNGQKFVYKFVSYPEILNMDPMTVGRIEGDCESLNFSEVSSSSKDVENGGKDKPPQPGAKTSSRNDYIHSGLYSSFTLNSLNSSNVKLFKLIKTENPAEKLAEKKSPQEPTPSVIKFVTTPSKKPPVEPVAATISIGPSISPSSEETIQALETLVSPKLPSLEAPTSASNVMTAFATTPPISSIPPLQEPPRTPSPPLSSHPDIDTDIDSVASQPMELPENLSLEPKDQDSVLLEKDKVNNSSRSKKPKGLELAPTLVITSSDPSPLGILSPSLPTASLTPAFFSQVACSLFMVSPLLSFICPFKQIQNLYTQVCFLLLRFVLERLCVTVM
Method in brief: as §1

ELF3 = target: T3, ELF3 (Homo sapiens, UniProt P78545 1-371); details: protein: recombinant; tags: N-terminal GST; dsDNA, one strand shown
T3 sequence: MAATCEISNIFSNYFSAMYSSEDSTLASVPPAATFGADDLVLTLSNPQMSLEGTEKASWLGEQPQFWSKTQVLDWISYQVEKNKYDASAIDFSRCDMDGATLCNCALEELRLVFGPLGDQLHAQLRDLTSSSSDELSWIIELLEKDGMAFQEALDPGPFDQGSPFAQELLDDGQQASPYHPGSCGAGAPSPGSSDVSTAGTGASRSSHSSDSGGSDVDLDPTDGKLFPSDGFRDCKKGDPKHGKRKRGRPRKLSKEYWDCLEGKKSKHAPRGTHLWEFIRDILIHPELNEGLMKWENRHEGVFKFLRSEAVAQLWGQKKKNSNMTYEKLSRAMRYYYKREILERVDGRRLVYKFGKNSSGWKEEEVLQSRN
Method in brief: as §1

CRX = CRX (Homo sapiens, UniProt O43186 1-299); details: protein: recombinant; tags: N-terminal GST; dsDNA, one strand shown
Sequence of CRX (O43186 whole entry): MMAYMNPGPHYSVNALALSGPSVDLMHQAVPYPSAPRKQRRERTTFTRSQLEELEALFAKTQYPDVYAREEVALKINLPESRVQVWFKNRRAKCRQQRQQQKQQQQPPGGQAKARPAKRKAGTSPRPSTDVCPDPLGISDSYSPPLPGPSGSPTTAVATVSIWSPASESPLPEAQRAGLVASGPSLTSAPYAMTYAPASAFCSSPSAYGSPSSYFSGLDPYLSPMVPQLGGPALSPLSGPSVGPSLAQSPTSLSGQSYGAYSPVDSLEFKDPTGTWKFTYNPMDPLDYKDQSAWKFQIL
Method in brief: as §1

ETV1 = ETV1 (Homo sapiens, UniProt P50549 1-477); details: protein: recombinant; tags: N-terminal GST; dsDNA, one strand shown
Sequence of ETV1 (P50549 whole entry): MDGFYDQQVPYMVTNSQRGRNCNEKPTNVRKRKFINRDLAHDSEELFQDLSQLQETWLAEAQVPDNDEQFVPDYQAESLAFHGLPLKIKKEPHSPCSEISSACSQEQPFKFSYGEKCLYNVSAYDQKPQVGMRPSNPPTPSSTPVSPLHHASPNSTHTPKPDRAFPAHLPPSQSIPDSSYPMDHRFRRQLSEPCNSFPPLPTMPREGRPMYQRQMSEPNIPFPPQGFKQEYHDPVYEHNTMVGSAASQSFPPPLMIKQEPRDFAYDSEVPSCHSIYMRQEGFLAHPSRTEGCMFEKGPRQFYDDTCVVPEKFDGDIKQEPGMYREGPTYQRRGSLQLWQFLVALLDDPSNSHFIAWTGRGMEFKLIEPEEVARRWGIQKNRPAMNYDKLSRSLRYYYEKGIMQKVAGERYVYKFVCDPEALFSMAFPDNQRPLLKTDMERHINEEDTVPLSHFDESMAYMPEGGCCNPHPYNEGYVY
Method in brief: as §1

ERF = target: T4, ERF (Homo sapiens, UniProt P50548 1-548); details: protein: recombinant; tags: N-terminal GST; dsDNA, one strand shown
T4 sequence: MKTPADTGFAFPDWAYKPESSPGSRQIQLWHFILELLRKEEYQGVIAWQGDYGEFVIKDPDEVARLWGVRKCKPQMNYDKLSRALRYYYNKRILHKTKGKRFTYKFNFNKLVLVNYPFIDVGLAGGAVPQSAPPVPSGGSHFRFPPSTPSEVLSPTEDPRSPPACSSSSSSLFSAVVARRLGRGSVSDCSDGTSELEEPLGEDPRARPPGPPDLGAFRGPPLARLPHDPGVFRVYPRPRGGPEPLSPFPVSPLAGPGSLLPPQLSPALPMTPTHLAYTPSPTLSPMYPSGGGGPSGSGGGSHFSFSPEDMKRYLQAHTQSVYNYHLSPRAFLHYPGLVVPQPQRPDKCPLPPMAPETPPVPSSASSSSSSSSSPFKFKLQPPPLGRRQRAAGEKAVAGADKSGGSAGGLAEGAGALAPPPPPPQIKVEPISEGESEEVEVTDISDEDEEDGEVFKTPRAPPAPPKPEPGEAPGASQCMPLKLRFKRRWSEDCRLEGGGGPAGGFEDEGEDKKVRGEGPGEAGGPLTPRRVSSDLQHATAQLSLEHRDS
Method in brief: as §1

ETV3L = target: T5, ETV3L (Homo sapiens, UniProt Q6ZN32 1-361); details: protein: recombinant; tags: N-terminal GST; dsDNA, one strand shown
T5 sequence: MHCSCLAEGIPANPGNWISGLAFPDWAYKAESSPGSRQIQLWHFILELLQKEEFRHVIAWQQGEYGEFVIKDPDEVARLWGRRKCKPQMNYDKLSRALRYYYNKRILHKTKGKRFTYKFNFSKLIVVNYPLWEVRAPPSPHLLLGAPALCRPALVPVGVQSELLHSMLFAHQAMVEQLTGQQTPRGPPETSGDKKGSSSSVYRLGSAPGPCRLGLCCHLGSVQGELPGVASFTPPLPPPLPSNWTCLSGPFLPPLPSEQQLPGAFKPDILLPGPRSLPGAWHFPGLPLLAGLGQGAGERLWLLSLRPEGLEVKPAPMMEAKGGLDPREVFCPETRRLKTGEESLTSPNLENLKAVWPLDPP
Method in brief: as §1

ETS2 = target: T6, ETS2 (Homo sapiens, UniProt P15036 1-469); details: protein: recombinant; tags: N-terminal GST; dsDNA, one strand shown
T6 sequence: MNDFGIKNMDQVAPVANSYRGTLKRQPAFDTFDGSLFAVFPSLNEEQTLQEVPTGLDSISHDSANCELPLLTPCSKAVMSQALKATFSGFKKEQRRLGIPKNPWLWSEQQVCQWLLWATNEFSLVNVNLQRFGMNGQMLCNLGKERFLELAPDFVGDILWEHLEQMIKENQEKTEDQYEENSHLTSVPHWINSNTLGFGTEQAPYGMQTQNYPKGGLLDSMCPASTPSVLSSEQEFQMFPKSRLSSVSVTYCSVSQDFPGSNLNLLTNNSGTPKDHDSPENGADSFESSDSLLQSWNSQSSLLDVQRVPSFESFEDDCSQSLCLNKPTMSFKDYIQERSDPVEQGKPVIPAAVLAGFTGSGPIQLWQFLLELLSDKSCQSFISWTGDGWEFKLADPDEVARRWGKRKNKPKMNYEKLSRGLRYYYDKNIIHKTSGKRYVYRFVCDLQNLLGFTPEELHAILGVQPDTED
Method in brief: as §1

ETV7 = target: T7, ETV7 (Homo sapiens, UniProt Q9Y603 1-341); details: protein: recombinant; tags: N-terminal GST; dsDNA, one strand shown
T7 sequence: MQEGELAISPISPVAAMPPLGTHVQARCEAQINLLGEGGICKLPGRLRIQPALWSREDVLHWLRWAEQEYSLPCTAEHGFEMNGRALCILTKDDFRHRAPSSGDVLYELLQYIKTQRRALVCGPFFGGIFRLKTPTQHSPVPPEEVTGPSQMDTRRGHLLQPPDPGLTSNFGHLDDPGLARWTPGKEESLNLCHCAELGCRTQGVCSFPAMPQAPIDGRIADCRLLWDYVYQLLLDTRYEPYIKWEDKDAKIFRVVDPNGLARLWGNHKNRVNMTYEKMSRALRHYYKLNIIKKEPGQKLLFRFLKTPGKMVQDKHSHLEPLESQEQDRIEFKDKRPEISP
Method in brief: as §1

ELF5 = target: T8, ELF5 (Homo sapiens, UniProt Q9UKW6-2 1-255); details: protein: recombinant; tags: N-terminal GST; dsDNA, one strand shown
T8 sequence: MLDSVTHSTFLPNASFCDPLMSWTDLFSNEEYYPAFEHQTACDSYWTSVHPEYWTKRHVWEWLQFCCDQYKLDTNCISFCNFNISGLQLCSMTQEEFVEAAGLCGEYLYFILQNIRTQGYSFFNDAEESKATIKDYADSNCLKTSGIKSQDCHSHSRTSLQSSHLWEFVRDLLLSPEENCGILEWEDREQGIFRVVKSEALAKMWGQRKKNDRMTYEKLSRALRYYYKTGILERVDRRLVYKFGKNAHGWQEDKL
Method in brief: as §1

ETV3 = target: T9, ETV3 (Homo sapiens, UniProt P41162-2 1-143); details: protein: recombinant; tags: N-terminal GST; dsDNA, one strand shown
T9 sequence: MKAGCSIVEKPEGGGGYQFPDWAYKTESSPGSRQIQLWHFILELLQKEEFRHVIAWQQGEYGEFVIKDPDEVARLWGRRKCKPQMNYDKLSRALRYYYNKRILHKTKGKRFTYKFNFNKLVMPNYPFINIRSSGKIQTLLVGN
Method in brief: as §1

ETV6 = ETV6 (Homo sapiens, UniProt P41212 1-452); details: protein: recombinant; tags: N-terminal GST; dsDNA, one strand shown
Sequence of ETV6 (P41212 whole entry): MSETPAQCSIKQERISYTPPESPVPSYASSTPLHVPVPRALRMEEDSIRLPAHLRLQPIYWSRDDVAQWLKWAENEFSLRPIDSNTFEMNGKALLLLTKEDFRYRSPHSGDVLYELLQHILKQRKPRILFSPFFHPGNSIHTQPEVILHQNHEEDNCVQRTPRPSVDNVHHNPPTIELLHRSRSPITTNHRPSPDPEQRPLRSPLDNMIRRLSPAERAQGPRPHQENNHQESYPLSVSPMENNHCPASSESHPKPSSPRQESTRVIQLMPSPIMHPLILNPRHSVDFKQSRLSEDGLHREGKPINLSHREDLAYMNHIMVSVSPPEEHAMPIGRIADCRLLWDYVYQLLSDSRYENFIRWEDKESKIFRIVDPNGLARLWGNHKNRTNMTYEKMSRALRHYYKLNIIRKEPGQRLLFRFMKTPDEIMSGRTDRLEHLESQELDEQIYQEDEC
Method in brief: as §1

ETV2 = target: T10, ETV2 (Homo sapiens, UniProt O00321 1-342); details: protein: recombinant; tags: N-terminal GST; dsDNA, one strand shown
T10 sequence: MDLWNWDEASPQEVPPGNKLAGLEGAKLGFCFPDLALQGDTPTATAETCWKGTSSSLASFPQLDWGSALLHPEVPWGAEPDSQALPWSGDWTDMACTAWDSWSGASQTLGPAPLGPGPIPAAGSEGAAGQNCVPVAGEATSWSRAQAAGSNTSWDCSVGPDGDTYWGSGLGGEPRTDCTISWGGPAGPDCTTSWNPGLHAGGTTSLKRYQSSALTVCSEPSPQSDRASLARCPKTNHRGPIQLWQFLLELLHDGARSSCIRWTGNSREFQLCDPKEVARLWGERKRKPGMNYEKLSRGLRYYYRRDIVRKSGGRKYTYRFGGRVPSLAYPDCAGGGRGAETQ
Method in brief: as §1

| Sequence | binding signal (FEV) | binding signal (ETV5) | binding signal (HSF1) | binding signal (ELF4) | binding signal (ELK4) | binding signal (ELF3) | binding signal (CRX) | binding signal (ETV1) | binding signal (ERF) | binding signal (ETV3L) | binding signal (ETS2) | binding signal (ETV7) | binding signal (ELF5) | binding signal (ETV3) | binding signal (ETV6) | binding signal (ETV2) |
| --- | --- | --- | --- | --- | --- | --- | --- | --- | --- | --- | --- | --- | --- | --- | --- | --- |
| AAGCGA | 1.04 fold enrichment (6-mer frequency, TF over GST control) | 1.04 fold enrichment (6-mer frequency, TF over GST control) | 1.04 fold enrichment (6-mer frequency, TF over GST control) | 1.09 fold enrichment (6-mer frequency, TF over GST control) | 1.06 fold enrichment (6-mer frequency, TF over GST control) | 1.08 fold enrichment (6-mer frequency, TF over GST control) | 1.09 fold enrichment (6-mer frequency, TF over GST control) | 1 fold enrichment (6-mer frequency, TF over GST control) | 1.02 fold enrichment (6-mer frequency, TF over GST control) | 1.02 fold enrichment (6-mer frequency, TF over GST control) | 1.05 fold enrichment (6-mer frequency, TF over GST control) | 1.09 fold enrichment (6-mer frequency, TF over GST control) | 1.07 fold enrichment (6-mer frequency, TF over GST control) | 1.12 fold enrichment (6-mer frequency, TF over GST control) | 1.05 fold enrichment (6-mer frequency, TF over GST control) |  |
| GAACAT | 1.01 fold enrichment (6-mer frequency, TF over GST control) | 1.12 fold enrichment (6-mer frequency, TF over GST control) | 1.81 fold enrichment (6-mer frequency, TF over GST control) | 1 fold enrichment (6-mer frequency, TF over GST control) |  | 1.06 fold enrichment (6-mer frequency, TF over GST control) | 1.03 fold enrichment (6-mer frequency, TF over GST control) |  | 1.1 fold enrichment (6-mer frequency, TF over GST control) | 1.01 fold enrichment (6-mer frequency, TF over GST control) | 1 fold enrichment (6-mer frequency, TF over GST control) | 1.11 fold enrichment (6-mer frequency, TF over GST control) | 1.09 fold enrichment (6-mer frequency, TF over GST control) | 1.08 fold enrichment (6-mer frequency, TF over GST control) | 1.07 fold enrichment (6-mer frequency, TF over GST control) | 1.01 fold enrichment (6-mer frequency, TF over GST control) |

— paper PMC7862700, “An all-to-all approach to the identification of sequence-specific readers for epigenetic DNA modifications on cytosine”
